Laboratory results published in PubChem BioAssay AID624117 (National Center for Advancing Translational Sciences (NCATS), 2012).
Inconclusive results are not listed. A call without a number means that no potency is given here. Activity calls are given as the source filed them. Calls come from the whole dose curve; as a rule, active = well fitted curve in the direction sought with a large enough effect; inconclusive = small, poorly fitted or top-dose-only effect, or another doubt; inactive = no such curve, though single readings can be large or run the other way.

Assay: qHTS Assay for Rab9 Promoter Activators: Hit Validation Using Renilla Luciferase Read-Out
Conditions: Huh7 NPC1 promoter Renilla luciferase reporter, 24 h; series mostly up to 76.9 µM
Outline: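 Hit validation in Huh7 NPC promoter-luciferase reporter line: compound treatment 24 h at 37 deg C, then luminescence measured after 10 min room-temperature incubation with […] reagent.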

Structure (SMILES) | Potency
O=C(NC1CCCC1)C(c1ccc(F)cc1)N(C(=O)c1csnn1)c1ccccc1 (centres undefined) | inactive
COc1ccc(C)cc1N(C(=O)CNC(=O)c1ccco1)C(C(=O)NC1CCCC1)c1cccnc1 (centres undefined) | inactive
CC1CCCN(S(=O)(=O)c2ccc(C(=O)Nc3nnc(-c4ccncc4)o3)cc2)C1 (centres undefined) | inactive
CC(Sc1ncnc2c1cnn2-c1ccccc1)C(=O)Nc1ccc(N2CCOCC2)cc1 (centres undefined) | inactive
O=C(CSc1nnc(-c2ccccc2)o1)Nc1ccccc1F | inactive
Cc1cc(C)cc(N(CC(=O)NC2CCCC2)C(=O)CNC(=O)c2ccco2)c1 | inactive
COc1ccc(NC(=S)NNC(=O)c2cccs2)cc1 | inactive
O=C(NCCSCc1c(F)cccc1Cl)c1ccc(CN2CCOCC2)cc1 | inactive
COc1ccc(-c2cc(C(=O)Nc3ccccc3F)on2)cc1 | inactive
Cc1ccc(NC(=O)NC(=O)c2ccccc2)cc1F | inactive
Cc1ccc(S(=O)(=O)/N=C2\C=C(Nc3cccc(C(=O)O)c3)C(=O)c3ccccc32)cc1 | inactive
Cc1ccc(C(=O)Nc2nnc(S(=O)(=O)N3CCOCC3)s2)cc1 | inactive
COc1ccc(-c2nnc(SCC(=O)/C(C#N)=C(\C)N)o2)cc1 | inactive
O=C(Nc1nc2ccc(F)cc2s1)c1ccc(N2CCCC2=O)cc1 | inactive
OCCC1CN(Cc2nc3ccccc3s2)CCN1C1CCCC1 (centres undefined) | inactive
COc1ccc(-c2noc(N3CCCC(C(=O)Nc4ccccc4F)C3)n2)cc1 (centres undefined) | inactive
CCN(CC)S(=O)(=O)c1ccc(NCc2ccccn2)nc1 | inactive
CCC(=O)Nc1cc(-c2cc3ccccc3oc2=O)ccc1OC | inactive
O=C(CSc1nnc(-c2ccc([N+](=O)[O-])cc2)o1)Nc1ccccn1 | inactive
Cc1csc(NC(=O)CSc2nnc(-c3ccncc3)o2)n1 | inactive

Structure (SMILES) | Potency
CCCC(C)NC(=O)c1ccc(OCc2ccc(Cl)cc2)c(OC)c1 (centres undefined) | inactive
CCN(C(=O)COC(=O)c1ccc(C=O)cc1)c1c(N)n(Cc2ccccc2)c(=O)[nH]c1=O | inactive
COc1cccc(C(C(=O)NC2CCCC2)N(CCC(C)C)C(=O)CCC(=O)Nc2cc(C)on2)c1 (centres undefined) | inactive
COc1ccccc1N(C(=O)c1snc(C(N)=O)c1N)C(C(=O)NC1CCCCC1)c1cccc(OC)c1OC (centres undefined) | inactive
CC1CCCN(C(=S)Nc2ccc(Nc3ccccc3)cc2)C1 (centres undefined) | inactive
Cc1ccc(C(=O)NC2CCN(CC(=O)Nc3c(C)cc(C)cc3C)CC2)cc1 | inactive
O=[N+]([O-])c1cnccc1Nc1ccc(F)cc1 | inactive
Cc1ccc(N=Cc2sc(O)c3ccccc23)c(C)c1 | inactive
CC(=O)c1cccc(NC(=O)N2CCOCC2)c1 | inactive
O=C(COC(=O)c1ccc(-c2nnc(-c3ccccc3)o2)cc1)c1ccccc1 | inactive
Nc1c(N(CCO)C(=O)/C=C/c2ccco2)c(=O)[nH]c(=O)n1Cc1ccccc1 | inactive
CCc1cc(C(=O)Nc2ccccc2)cs1 | inactive
CC(=O)Nc1nnc(SCC(=O)NCCOc2ccccc2)s1 | inactive
O=C(c1cc2cc([N+](=O)[O-])ccc2oc1=O)n1cccn1 | inactive
O=CN1CCN(C(=O)c2ccccc2Cl)CC1 | inactive
COCCNC(=O)C1CCC(CNS(=O)(=O)c2ccc(F)cc2)CC1 (centres undefined) | inactive
COc1ccc(/C=C\C(=O)c2c(O)ccc3c(C)cc(=O)oc23)cc1OC | inactive
O=C(CSc1nnc(-c2csc3c2CCCC3)o1)Nc1ccccc1 | inactive
CCOC(=O)C1(Cc2cccc(Cl)c2)CCCN(C(=O)CCSC)C1 (centres undefined) | inactive
